Only some compounds are listed: those with a hit (about 2.7% of all), similar ones and a draw of the others.
HepG2 viability: kills HepG2 cells in TGF-b inhibitor counter-screen. HepG2 CAGA-GFP viability, ATP luminescence, 18 h. Potency, µM (titrated, usually from 46.1 µM), inactives show at the highest dose activity change, negative = cytotoxicity, most hits filed as cytotoxic. 410,000 tested, 0.76% active. AID 588856
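HepG2 CAGA-GFP cells (1000/well, DMEM with 1% FBS) received compound, then TGF-beta at 500 pg/mL final, and were incubated 18 hours at 37 degrees C. Viability was read by CellTiter-Glo luminescence. Media-only wells were set as complete cell-killing and DMSO as no toxicity.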
ATXN viability: viability counter-screen for ATXN expression inhibitors; S2 cells (HEK-293 line with an ATXN2-luciferase reporter) viability, CellTiter-Fluor protease fluorescence, 24 h; Potency, µM (doses to about 56.7 µM), usual class: cytotoxic; 400,000 tested, 0.49% active; also: nearly all actives have a fitted effect of over 40% in size
12-LOX inh: ALOX12 (human) lipoxygenase inhibition | P18054 | purified 12hLO, xylenol orange hydroperoxide absorbance | Potency, µM (top dose mostly 108 µM), for inactives: at the highest dose activity change, negative = inhibition, most hits filed as inhibitors | 580,000 tested, 1.1% active; also: % is scaled to controls: 0 for no effect and ±100 for the full control effect
Target sequence (P18054 whole entry, looked up): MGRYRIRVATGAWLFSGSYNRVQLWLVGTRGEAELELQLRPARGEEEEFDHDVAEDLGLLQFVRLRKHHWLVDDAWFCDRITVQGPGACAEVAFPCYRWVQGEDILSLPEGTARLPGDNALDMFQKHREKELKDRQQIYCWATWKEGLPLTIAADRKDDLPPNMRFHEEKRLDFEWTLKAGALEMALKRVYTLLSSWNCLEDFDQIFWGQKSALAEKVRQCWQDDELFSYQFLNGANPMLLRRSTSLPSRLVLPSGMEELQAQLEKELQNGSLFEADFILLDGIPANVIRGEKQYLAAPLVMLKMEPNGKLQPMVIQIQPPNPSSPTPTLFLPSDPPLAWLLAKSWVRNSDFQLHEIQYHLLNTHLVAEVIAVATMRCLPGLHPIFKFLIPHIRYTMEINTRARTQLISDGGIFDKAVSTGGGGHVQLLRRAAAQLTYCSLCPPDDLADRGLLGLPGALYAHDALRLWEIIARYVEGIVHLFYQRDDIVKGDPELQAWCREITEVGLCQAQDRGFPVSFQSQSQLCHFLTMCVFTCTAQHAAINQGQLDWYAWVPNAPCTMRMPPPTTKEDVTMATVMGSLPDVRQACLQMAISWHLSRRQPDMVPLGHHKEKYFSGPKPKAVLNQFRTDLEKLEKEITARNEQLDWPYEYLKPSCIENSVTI
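Purified human 12hLO (150 nM final) in 25 mM Hepes, 0.01% Triton X-100, pH 7.0 was preincubated 15 min at room temperature with compound. Then 40 uM arachidonic acid was added, 30 min. Hydroperoxide was read by Fe-XO absorbance ratio 573/405 nm.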
TGFb SMAD3 inh: blocks TGF-b signaling. AID 588855. 410,000 tested, 1.2% active. HepG2 CAGA-GFP TGF-b/SMAD3 reporter, GFP fluorescence, 18 h; TGF-beta stimulated, 500 pg/mL final. Potency, µM (titrated, usually from 46.1 µM), without a hit: at the highest dose activity, negative = inhibition, most hits filed as inhibitors; also: % is scaled to controls: 0 for no effect and ±100 for the full control effect; nearly all actives have a fitted effect of over 65% in size
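TGF-beta reporter screen: HEPG2 CAGA-GFP, 1% FBS, 500 pg/mL TGF-beta final, 18 h; per-cell GFP summed per well; curves fitted and categorized by class.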
ATXN2 expr inh: ATXN2 expression inhibition; HEK-293 ATXN2-luciferase reporter, luminescence, 24 h; Potency, µM (top dose mostly 57 µM), for the others: at the top dose activity change, negative = inhibition, hits mostly inhibitors; 360,000 tested, 0.72% active; AID 1745845; also: % is scaled to controls: 0 for no effect and ±100 for the full control effect; nearly all actives have a fitted effect of over 55% in size
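ATXN2-luciferase reporter cells (luciferase flanked by upstream and downstream ATXN2 gene portions) were treated 24 h at 37 °C with compounds at up to 57 uM. SteadyGlo luminescence gave expression; GF-AFC fluorescence gave viability.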
The depositor's hits bear a star; i = inactive; ? = inconclusive; . = no result shown; ! = repeats disagree; [ ] = another dose, or the depositor's remark. Calls follow the shape of the dose curve; as a rule, active = well fitted curve in the direction sought with a large enough effect; inconclusive = small, poorly fitted or top-dose-only effect, or another doubt; inactive = no such curve, though single readings can be large; an effect the other way counts as inactive or inconclusive. Potency is read from the fitted curve at half-maximal effect.

SMILES	HepG2 viability	ATXN viability	12-LOX inh	TGFb SMAD3 inh	ATXN2 expr inh
COc1ccc2[nH]cc(CCNc3cc(-c4ccccc4Cl)ncn3)c2c1	.	.	16µM*	.	.
CC(C)C[C@H](NC(=O)c1[nH]cnc1C(=O)N[C@@H](C)C(=O)OC(C)(C)C)C(=O)OC(C)(C)C	11µM*	.	5%	?	-70%
COc1ccccc1-c1oc2ccccc2c1C#CC1(N)CCCCC1	-101%	25µM*	?	?	?
Nc1c(Cl)ncnc1N/N=C/c1ccccn1	-49%	13µM*	?	4µM*	?
CC(=O)c1c(C)[nH]c(C(=O)OC(C)c2nnc(-c3ccc(C)cc3)o2)c1C (configuration not stated)	.	.	-28%	.	.
C=C1c2ccccc2O[C@H](C(=O)OCC)[C@@H]1C1CCCCC1	2%	i	20µM*	-5%	-1%
Nn1cnc2c(c1=O)C1(CCCCC1)Cc1ccccc1-2	11µM*	i	-12%	8.9µM*	-13%
O=C(Nc1nc2ccccc2[nH]1)c1ccc(OC(F)F)cc1	-46%	i	-11%	0%	-31%
CN(c1ccccc1)S(=O)(=O)c1ccc(NC(=S)NC(=O)c2ccccc2)cc1	8%	i	14µM*	26%	-2%
Cc1ccc(Cl)cc1-n1ncc2c(NC3CCCCCC3)ncnc21	-33%	?	?	11µM*	?
CCc1ccc(OCC(=O)NC(NC(=S)Nc2ccc(C)cc2C)C(Cl)(Cl)Cl)cc1 (configuration not stated)	11µM*	?	?	11µM*	?
O=C(OCC(=O)N1CCCc2ccccc21)c1ccccc1NS(=O)(=O)c1ccc(F)cc1	.	.	-14%	.	.
O=c1cc(CSc2nnnn2-c2ccccc2)[nH]n1-c1ccc(F)cc1	.	.	18µM*	.	.
Cc1cccc(C)c1NC(=S)NC(=O)c1ccc(Br)o1	-18%	i	45µM*	-9%	-12%
Cc1c(C(=O)N/N=C/c2cccnc2)sc(N)c1C#N	6.3µM*	i	i	10µM*	2%
Cc1ccccc1C(OC(=O)c1nn(C)c(=O)c2ccccc12)C(F)(F)F (configuration not stated)	.	.	24%	.	.
O=C(CCC(=O)NNC(=O)COc1ccc(Br)cc1Br)NCc1ccccc1	0%	i	-8%	2%	-20%
O=C(/C=C/c1cccc([N+](=O)[O-])c1)NCCSCc1ccc(Cl)cc1Cl	-26%	i	-16%	13µM*	?
CC1=C/C(=N\OS(=O)(=O)c2ccccc2)C(C(C)C)=CC1=O	-97%	.	.	?	?
Cc1ccc(N2CC(c3noc(C4CCN(C(=O)c5ccccc5)CC4)n3)CC2=O)cc1 (configuration not stated)	.	.	-3%	.	.
OCCNc1nc(Nc2cccc(Cl)c2)nc2nccnc12	.	.	55%	.	.
COc1cccc(NC(=O)/C(C#N)=C\c2cn(Cc3ccc(Cl)cc3)c3ccccc23)c1	-11%	i	?	11µM*	7%
CCn1cc(C(=O)OCC(=O)N2C(C)CCCC2C)c(=O)c2ccc(C)nc21 (configuration not stated)	1%	i	1%	0%	-23%
COc1cccc(-c2nc(CS(=O)(=O)CC(=O)N3CCN(c4ccccc4)CC3)c(C)o2)c1	-12%	.	-20%	11µM*	.
O=C1Nc2ccccc2CC12CCN(Cc1cccc3ccccc13)C2 (configuration not stated)	.	.	100µM*	.	.
SMILES	HepG2 viability	ATXN viability	12-LOX inh	TGFb SMAD3 inh	ATXN2 expr inh
C=C1C(=O)O[C@@H]2[C@H]3O[C@]3(C)CC/C=C(\C)CC[C@@H]12	13µM*	i	3%	13µM*	14%
CCCCC(CC)CNC(=O)CCC(=O)NC1CCCCCCCCCCC1 (configuration not stated)	.	.	-46%	.	.
O=C(Nc1ccccc1C(=O)N/N=C/c1ccco1)c1ccc(F)cc1	13µM*	i	?	?	-9%
Cc1ccc(-c2cc(-c3ccc(C)o3)nc(N)c2C#N)cc1	1%	i	1µM*	28%	10%
CCCCCCCCS(=O)CCCl (configuration not stated)	.	.	-22%	.	.
Cc1nc2[nH]c(=S)[nH]c2cc1Br	23%	i	13µM*	24%	3%
CCn1c(-c2cc3c(C(F)(F)F)nn(C)c3s2)n[nH]c1=S	-11%	i	10µM*	7%	-8%
Cc1ccc(C)c(NC(=S)N(Cc2ccc(Cl)cc2)Cc2ccc(C(=O)O)cc2)c1	-3%	i	45µM*	-2%	-3%
O=C(Nc1ccc(N2CCN(C(=O)c3ccccc3)CC2)c(Cl)c1)c1ccco1	-21%	i	5%	-12%	-35%
CC(CC(=O)NCc1coc(-c2cccs2)n1)NC(=O)c1ccccc1 (configuration not stated)	.	.	10%	.	.
Cc1ccc(C)c(S(=O)(=O)Nc2cc(SCC(=O)O)c(O)c3ccccc23)c1	-99%	28µM*	.	-46%	?
COc1cc2c(NC3CCN(C(C)C)CC3)nc(N3CCCN(C)CC3)nc2cc1OCCOCCN(C)C	-32%	.	.	14µM*	.
Cc1cccc(NC(=S)N(Cc2ccc(Cl)cc2)Cc2ccc(C(=O)O)cc2)c1	-12%	i	0%	12%	-9%
CC(C)Cc1ccc(C(C)NC(=O)C2CC2C)cc1 (configuration not stated)	.	.	18%	.	.
Cc1ccc(CSc2nnc(C3CCN(C(=O)OC(C)(C)C)CC3)o2)cc1	.	.	-11%	.	.
O=C(Nc1ccc(Cl)cc1)C1CCN(S(=O)(=O)c2ccc(Br)s2)CC1	-40%	?	?	13µM*	0%
CC1=CC[C@H](CC=O)C1(C)C	.	.	5%[176 µM]	.	.
CSc1ccccc1NC(=O)COc1ccc(Cl)cc1Cl	-35%	i	-23%	?	9%
NC(=O)C1CCN(C(=O)CCc2nc3sc4c(c3c(=O)[nH]2)CCCC4)CC1	0%	i	18µM*!	?	6%
Cc1cccc(-c2nnc3sc(-c4ccccc4C)nn23)c1	13µM*	i	12%	-4%	-18%
COc1cc(/C=N/n2c(-c3n[nH]c4c3CCC4)n[nH]c2=S)cc(OC)c1O	14%	?	?	-6%	23%
O=C(NNC(=O)c1cc(-c2ccco2)nc2ccccc12)c1ccccc1	-10%	i	?	-5%	5%
COC(=O)C1(NC(=O)c2ccc(Cl)c(Cl)c2)CCCCC1	.	.	-25%	.	.
Cc1onc(-c2c(F)cccc2Cl)c1C(=O)c1ccccc1	31%	i	170%	20%	-32%
CCOC(=O)C(=O)Nc1ccc(OCC(C)C)cc1	.	.	3%	.	.
COc1ccc(Oc2c(C)oc3cc(OCC(=O)Nc4ccccn4)ccc3c2=O)cc1	.	.	-58%	.	.
N#Cc1nc(-c2cccs2)oc1N1CCN(C(=O)c2cccc(Cl)c2)CC1	.	.	54%	.	.
CCCCCc1cc(=O)oc2c(C(CCN3CCCC3)c3ccc4c(c3)OCO4)c(OC)cc(OC)c12 (configuration not stated)	-98%	.	.	?	.

Assay outcomes from PubChem BioAssay.
